PubChem BioAssay (Tox21)
Inconclusive results are not listed. The source made the active and inactive calls. Unless noted, the call rests on the fitted dose curve.

How the values were obtained:
[1] = molecular target: KiSS-1 receptor (Homo sapiens) (UniProt Q969F8); assay: Human kisspeptin (KISS1R) small molecule agonists, calcium flux assay in KISS1R-HEK293 cells (AID 1920064; active means well fitted activation curve with a large enough effect in the repeat runs)
In short: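 Agonist mode: intracellular calcium rise tracked at 1 s intervals over 3 min (480/540 nm) immediately after compound addition to dye-loaded KISS1R-HEK293 stable cells. Each compound tested at 15 concentrations in triplicate.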

[2] = G protein-coupled receptor (GPCR) small molecule agonists, calcium flux assay: HEK293 wild type cell line counter screen (AID 1920065)
In short: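 Calcium flux counter screen: compound added in agonist mode at 15 concentrations in triplicate to dye-loaded parental HEK293 cells. Fluorescence (480/540) read kinetically for 3 min; ATP served as positive control.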

[3] = p53 small molecule agonists, cell-based qHTS assay with human liver microsomes (AID 1963577)
In short: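 Fluorescence of the beta-lactamase reporter in p53RE-bla cells, detected with LiveBLAzer substrate (2 h, room temperature, dark), served as the read-out after 16 h compound exposure at 37 C with human liver microsomes and NADPH, each 0.5 mg/mL final.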

[4] = p53 small molecule agonists, cell-based qHTS assay with rat liver microsomes (AID 1963578)
In short: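 Cells carrying a p53 response element–beta-lactamase reporter were plated and rested 5 h, then dosed with compound in DMSO plus rat liver microsomes and NADPH, each at 0.5 mg/mL final. After 16 h at 37 C, LiveBLAzer substrate was added for 2 h.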

[5] = p53 small molecule agonists, cell-based qHTS assay with human liver microsomes: qHTS cell viability counter screen (AID 1963579); further: nearly all actives have a fitted effect of over 45% in size
In short: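 Cytotoxicity counter screen: p53RE-bla, 4,000 cells/well; 5 h settle, 37 C/5% CO2; cpd + HLM 0.5 mg/mL + NADPH 0.5 mg/mL (final); 16 h, 37 C; CellTiter-Glo, 30 min RT, luminescence.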

[6] = p53 small molecule agonists, cell-based qHTS assay (AID 1963582; active means well fitted activation curve with a large enough effect in the signal ratio in the repeat runs, not every such curve was filed as active; the % refers to the signal ratio)
In short: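 Read-out is beta-lactamase FRET fluorescence after 2 h at room temperature with LiveBLAzer B/G substrate. p53 response element-bla cells were treated 16 h at 37 C with compounds in DMSO, added 5 h after seeding.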

[7] = molecular target: 5-hydroxytryptamine receptor 2A (Homo sapiens) (UniProt P28223); assay: 5-hydroxytryptamine receptor 2A (HTR2A) small molecule antagonists, cell-based qHTS assay (AID 1963586); further: nearly all actives have a fitted effect of over 45% in size
Sequence of 5-hydroxytryptamine receptor 2A (Homo sapiens) (P28223 whole entry, looked up): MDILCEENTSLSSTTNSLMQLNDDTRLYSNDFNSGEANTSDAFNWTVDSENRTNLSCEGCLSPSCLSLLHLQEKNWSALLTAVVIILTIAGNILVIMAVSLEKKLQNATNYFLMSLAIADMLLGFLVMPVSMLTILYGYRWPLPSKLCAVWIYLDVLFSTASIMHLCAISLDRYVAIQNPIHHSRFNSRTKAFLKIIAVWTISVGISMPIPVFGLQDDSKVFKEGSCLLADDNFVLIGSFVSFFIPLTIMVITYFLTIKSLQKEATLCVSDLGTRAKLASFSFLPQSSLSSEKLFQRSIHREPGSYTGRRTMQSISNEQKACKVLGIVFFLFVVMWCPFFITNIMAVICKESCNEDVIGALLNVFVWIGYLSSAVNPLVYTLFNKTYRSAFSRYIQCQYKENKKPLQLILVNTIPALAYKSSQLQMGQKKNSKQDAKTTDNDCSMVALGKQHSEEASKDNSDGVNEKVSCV
In short: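 CHO cells stably expressing human HTR2A were plated for 18 h at 37 C, then loaded with calcium dye for 1 h. Compounds were preincubated 5 min at room temperature before DOI (4 nM solution) was added. Kinetic fluorescence was read for 3 min.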

[8] = molecular target: 5-hydroxytryptamine receptor 2A (Homo sapiens) (UniProt P28223); assay: 5-hydroxytryptamine receptor 2A (HTR2A) small molecule agonists, cell-based qHTS assay (AID 1963587); further: nearly all actives have a fitted effect of over 30% in size
In short: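 CHO cells stably expressing human HTR2A, plated 18 h, loaded with calcium dye 1 h at 37 C. Agonist mode: compounds added and intracellular calcium fluorescence recorded kinetically for 2 min at 1 sec intervals.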

[9] = molecular target: Muscarinic acetylcholine receptor M1 (Homo sapiens) (UniProt P11229); assay: Cholinergic receptor muscarinic 1 (CHRM1) small molecule antagonists, cell-based qHTS assay (AID 1963588); further: nearly all actives have a fitted effect of over 40% in size
Sequence of Muscarinic acetylcholine receptor M1 (Homo sapiens) (P11229 whole entry, looked up): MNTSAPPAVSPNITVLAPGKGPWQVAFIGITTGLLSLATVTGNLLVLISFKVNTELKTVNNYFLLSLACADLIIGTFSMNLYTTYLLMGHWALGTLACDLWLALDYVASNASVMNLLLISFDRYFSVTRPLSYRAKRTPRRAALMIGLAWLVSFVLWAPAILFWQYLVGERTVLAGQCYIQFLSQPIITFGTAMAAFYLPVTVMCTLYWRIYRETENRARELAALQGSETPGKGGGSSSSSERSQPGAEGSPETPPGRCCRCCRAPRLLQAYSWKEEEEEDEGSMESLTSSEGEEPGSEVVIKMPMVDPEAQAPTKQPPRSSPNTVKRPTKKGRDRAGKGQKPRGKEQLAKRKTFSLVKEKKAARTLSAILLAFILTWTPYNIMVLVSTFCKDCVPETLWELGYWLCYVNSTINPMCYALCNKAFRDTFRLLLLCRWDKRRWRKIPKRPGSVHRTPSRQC
In short: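 Compounds were tested at 15 concentrations in three independent runs. Dye-loaded CHRM1-CHO cells were exposed 5 min at room temperature before stimulation by acetylcholine added at 50nM. Intracellular calcium was read kinetically on FDSS for 3 min.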

[10] = molecular target: Muscarinic acetylcholine receptor M1 (Homo sapiens) (UniProt P11229); assay: Cholinergic receptor muscarinic 1 (CHRM1) small molecule agonists, cell-based qHTS assay (AID 1963589); further: nearly all actives have a fitted effect of over 35% in size
In short: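 Agonist-mode calcium-flux screen: compounds at 15 concentrations, three independent runs, were pin-transferred onto dye-loaded human CHRM1-CHO cells. Fluorescence was then recorded kinetically every second over minutes.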

[11] = cAMP Responsive Elements (CRE) small molecule agonists, cell-based qHTS assay (AID 1963590)
In short: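 Agonist mode: compound added to CRE-bla HEK 293T cells (2,000/well, 18 h after plating) for 3 h at 37 C/5% CO2. Reporter activity detected via FRET beta-lactamase substrate, 2 h room-temperature loading.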

[12] = cAMP Responsive Elements (CRE) small molecule antagonists, cell-based qHTS assay (AID 1963591; active means well fitted inhibition curve with a large enough effect in the signal ratio in the repeat runs, not every such curve was filed as active; the % refers to the signal ratio)
In short: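 Antagonist mode: compounds are added alongside the adenylyl cyclase activator NKH477 (0.25 uM final) to CRE-bla HEK293T cells for 3 h. LiveBLAzer FRET substrate, 2 h at room temperature, reports bla expression.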

[13] = molecular target: Beta-2 adrenergic receptor (Homo sapiens) (UniProt P07550); assay: Adrenergic beta2 receptor (ADRB2) small molecule antagonists, cell-based qHTS assay (AID 1963592); further: series mostly up to about 92 µM; nearly all actives have a fitted effect of over 50% in size
Sequence of Beta-2 adrenergic receptor (Homo sapiens) (P07550 whole entry, looked up): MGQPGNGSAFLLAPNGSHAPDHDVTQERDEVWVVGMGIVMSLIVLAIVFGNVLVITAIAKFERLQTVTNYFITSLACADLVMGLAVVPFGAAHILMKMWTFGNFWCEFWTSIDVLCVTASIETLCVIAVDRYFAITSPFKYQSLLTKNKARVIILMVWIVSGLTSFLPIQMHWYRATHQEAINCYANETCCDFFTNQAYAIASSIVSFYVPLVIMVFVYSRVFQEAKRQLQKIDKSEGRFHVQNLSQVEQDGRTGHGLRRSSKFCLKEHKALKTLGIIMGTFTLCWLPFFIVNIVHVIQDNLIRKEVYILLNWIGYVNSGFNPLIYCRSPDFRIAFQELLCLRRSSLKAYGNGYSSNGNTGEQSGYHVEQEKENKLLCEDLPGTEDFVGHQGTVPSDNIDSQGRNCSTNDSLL
In short: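 Assay format: CHO-ADRB2 cells, 18-20hr seeding at 37C/5% CO2, then compound plus 1nM isoproterenol agonist mix for 0.5hr RT. Homogeneous time-resolved fluorescence cAMP detection after 1hr, expressed as 665/615 nm ratio.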

[14] = molecular target: Beta-2 adrenergic receptor (Homo sapiens) (UniProt P07550); assay: Adrenergic beta2 receptor (ADRB2) small molecule agonists, cell-based qHTS assay (AID 1963593);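 further: CHO cells stably overexpressing human ADRB2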
In short: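 CHO cells stably over-expressing ADRB2 were plated overnight at 37C, then dosed with compounds plus a stimulation mix containing 100uM IBMX and 25uM Ro-20-1724 for 0.5hr at room temperature. cAMP was measured by HTRF competition, 1hr.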

[15] = molecular target: D(2) dopamine receptor (Homo sapiens) (UniProt P14416); assay: Dopamine D2 receptor (DRD2) small molecule agonists, cell-based qHTS assay (AID 1963594); further: nearly all actives have a fitted effect of over 35% in size
Sequence of D(2) dopamine receptor (Homo sapiens) (P14416 whole entry, looked up): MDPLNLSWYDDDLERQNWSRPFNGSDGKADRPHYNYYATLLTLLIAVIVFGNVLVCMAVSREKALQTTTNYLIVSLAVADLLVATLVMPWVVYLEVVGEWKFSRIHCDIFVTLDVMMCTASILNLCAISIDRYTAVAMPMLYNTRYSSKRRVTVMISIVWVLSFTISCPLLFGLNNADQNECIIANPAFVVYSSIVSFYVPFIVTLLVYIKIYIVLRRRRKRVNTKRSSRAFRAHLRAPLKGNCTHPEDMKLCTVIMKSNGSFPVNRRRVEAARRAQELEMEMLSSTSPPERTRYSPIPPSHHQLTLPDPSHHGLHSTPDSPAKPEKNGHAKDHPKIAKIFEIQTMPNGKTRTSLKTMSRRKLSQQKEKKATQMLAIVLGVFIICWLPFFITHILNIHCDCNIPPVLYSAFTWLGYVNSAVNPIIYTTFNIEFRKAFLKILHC
In short: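 HEK293 cells stably expressing human DRD2, pre-treated with PDE inhibitor Ro20-1724 (0.1 mM final) and compound 10 min at room temperature, then stimulated with NKH477 (200nM […]) for 30 min. cAMP read by HTRF (665/620 nm).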

[16] = molecular target: D(2) dopamine receptor (Homo sapiens) (UniProt P14416); assay: Dopamine D2 receptor (DRD2) small molecule antagonists, cell-based qHTS assay (AID 1963595; active means well fitted inhibition curve with a large enough effect in the signal ratio in the repeat runs, with a control signal flat; the % refers to the signal ratio)
In short: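 HTRF cAMP read-out at 665 and 620 nm emission (340 nm excitation). Antagonist mode: compounds were tested against 12 nM quinpirole in DRD2-HEK293 cells, with 200 nM NKH477 raising cAMP and 0.1 mM Ro20-1724 blocking its breakdown.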

[17] = molecular target: Gonadotropin-releasing hormone receptor (Homo sapiens) (UniProt P30968); assay: Human gonadotropin-releasing hormone receptor (GnRHR) small molecule agonists, calcium flux assay in GnRHR-HEK293 cells (AID 1920063); further: nearly all actives have a fitted effect of over 35% in size
Sequence of Gonadotropin-releasing hormone receptor (Homo sapiens) (P30968 whole entry, looked up): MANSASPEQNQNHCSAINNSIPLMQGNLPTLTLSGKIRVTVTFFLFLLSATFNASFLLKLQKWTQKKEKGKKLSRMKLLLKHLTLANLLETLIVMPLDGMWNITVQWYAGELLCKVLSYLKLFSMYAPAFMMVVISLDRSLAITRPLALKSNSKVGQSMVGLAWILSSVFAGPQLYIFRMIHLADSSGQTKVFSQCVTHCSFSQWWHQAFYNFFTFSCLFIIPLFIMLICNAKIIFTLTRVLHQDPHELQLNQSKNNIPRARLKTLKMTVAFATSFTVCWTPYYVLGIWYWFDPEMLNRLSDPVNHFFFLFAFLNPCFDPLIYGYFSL
In short: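 Agonist mode: compounds at 15 concentrations, in triplicate, went onto calcium dye-loaded GnRHR-HEK293 cells. Intracellular calcium was then followed as 480/540 nm fluorescence at 1 s intervals over 3 min.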

[18] = p53 small molecule agonists, cell-based qHTS assay with rat liver microsomes: qHTS cell viability counter screen (AID 1963580); further: nearly all actives have a fitted effect of over 45% in size
In short: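 After the beta-lactamase ratio was read, CellTiter-Glo was added to the same wells and luminescence measured at 30 min; cells had been treated 16 h at 37 C with compounds, rat liver microsomes and NADPH (0.5 mg/mL final each).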

[19] = p53 small molecule agonists, cell-based qHTS assay: qHTS cell viability counter screen (AID 1963581); further: nearly all actives have a fitted effect of over 45% in size
In short: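 Counter screen read by CellTiter-Glo luminescence (ATP content, 30 min at room temperature), run in the same wells as the beta-lactamase reporter read. HCT-116 p53RE-bla cells saw compounds for 16 h at 37 C.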

[20] = Nuclear factor erythroid 2-related factor 2/antioxidant responsive element (Nrf2/ARE) small molecule agonists: luciferase reporter gene qHTS assay in human keratinocytes (AID 1919969); further: nearly all actives have a fitted effect of over 35% in size

Measured: Potency

Sequence of KiSS-1 receptor (Homo sapiens) (Q969F8 whole entry, looked up): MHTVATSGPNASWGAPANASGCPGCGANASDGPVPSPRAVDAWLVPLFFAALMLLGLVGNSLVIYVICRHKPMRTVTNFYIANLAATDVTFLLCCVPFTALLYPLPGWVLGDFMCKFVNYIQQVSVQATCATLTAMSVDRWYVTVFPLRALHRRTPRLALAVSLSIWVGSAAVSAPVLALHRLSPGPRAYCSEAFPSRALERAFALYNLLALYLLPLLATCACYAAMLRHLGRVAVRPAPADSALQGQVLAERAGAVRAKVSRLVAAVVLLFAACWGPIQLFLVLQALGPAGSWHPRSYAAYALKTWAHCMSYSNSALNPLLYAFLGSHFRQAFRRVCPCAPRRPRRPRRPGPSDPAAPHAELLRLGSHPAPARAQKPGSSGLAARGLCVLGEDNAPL

Cc1ccc(C)cc1
not listed: [17] | [18] | [19] | [20]
inactive: all other assays above

CCCCC(CC)COCCC#N (stereo not given)
not listed: [1] | [5] | [20]
inactive: all other assays above

Cc1cncc(C)c1
not listed: [13]
inactive: all other assays above

NCc1ccccc1Sc1ccccc1CO
not listed: [14]
inactive: all other assays above

CC(C)=CCC/C(C)=C/C(=O)O
not listed: [12]
inactive: all other assays above

CCCCCC(=O)CC
inactive: all assays above

O=Cc1ccc(Cl)c(Cl)c1
inactive: all assays above
